L3MBTL1 inh: L3MBTL1 (human) inhibition | AlphaScreen L3MBTL1–H3K9me1 peptide binding | hit rate 0.66% among 230,000 | Q9Y468 | AID 485360 | Potency, µM (top dose mostly 57.1 µM), inactives show top-dose activity, negative = inhibition, hits mostly inhibitors; further: on the % scale 0 is the no-effect control and ±100 the full control effect; nearly all actives have a fitted effect of over 60% in size
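AlphaScreen proximity signal between nickel-chelate acceptor and streptavidin donor beads (final 10 ug/mL) reports binding of 50 nM L3MBTL1 to 75 nM biotin-H3 K9me1 peptide; complex incubated with compounds 30 min at room temperature; cefsulodin titration as control.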
HP1b binding inh: HP1-beta chromodomain-methylated histone interaction inhibition; hit rate 0.56% among 390,000; AID 540317; Potency, µM (top dose mostly 114 µM), for inactives: top-dose activity change, negative = inhibition, usual class: inhibitors; AlphaScreen HP1-beta / biotin-H3K9me3 peptide binding; further: nearly all actives have a fitted effect of over 70% in size
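Compound inhibition of the preformed complex between 50 nM HP1-beta and 50 nM biotinylated H3K9me3 peptide was read by AlphaScreen. Buffer was PBS pH 7.4 with 0.01% Tween-20. Incubations ran 30 min at room temperature, with 10 ug/mL donor/acceptor beads.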
G9a block: G9a (human) methyltransferase inhibition; Q96KQ7; G9a H3K9 monomethylation, AlphaScreen, 2 h; Potency, µM (series often up to 102 µM), for the others: top-dose activity, negative = inhibition, hits mostly inhibitors; hit rate 8.8% among 350,000; AID 504332; further: on the % scale 0 is the no-effect control and ±100 the full control effect; nearly all actives have a fitted effect of over 75% in size
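Readings reflect AlphaScreen signal from monomethyl-H3K9 antibody detection. HMT at 20 nM; substrate b-H3K9 500 nM; cofactor SAM 20 uM; 2 h RT reaction; compounds tested as titrations in qHTS with 15 min preincubation.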
BAZ2B inh: blocks human BAZ2B; AlphaScreen BAZ2B-H3K14Ac peptide displacement; AID 504333; hit rate 4.4% among 360,000; Q9UIF8; Potency, µM (top dose mostly 114 µM), for inactives: at the top dose activity change, negative = inhibition, hits mostly inhibitors; further: on the % scale 0 is the no-effect control and ±100 the full control effect; nearly all actives have a fitted effect of over 60% in size
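AlphaScreen displacement of biotin-H3(5-23)K14Ac peptide (50 nM final) from BAZ2B (50 nM final) in PBS pH 7.4, 0.01% Tween-20; complex preformed 30 min RT, then compounds (top 110 uM) 30 min RT, beads 20 min dark.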
JMJD2A Tudor: blocks the human JMJD2A Tudor domain; O75164; AlphaScreen JMJD2A-Tudor / H3K4me3 peptide binding; Potency, µM (highest dose often 114 µM), without a hit: top-dose activity change, negative = inhibition, actives largely listed as inhibitors; hit rate 4.4% among 390,000; AID 504339; further: on the % scale 0 is the no-effect control and ±100 the full control effect; nearly all actives have a fitted effect of over 50% in size
Target sequence (O75164 whole entry, looked up, the tested form may be a part): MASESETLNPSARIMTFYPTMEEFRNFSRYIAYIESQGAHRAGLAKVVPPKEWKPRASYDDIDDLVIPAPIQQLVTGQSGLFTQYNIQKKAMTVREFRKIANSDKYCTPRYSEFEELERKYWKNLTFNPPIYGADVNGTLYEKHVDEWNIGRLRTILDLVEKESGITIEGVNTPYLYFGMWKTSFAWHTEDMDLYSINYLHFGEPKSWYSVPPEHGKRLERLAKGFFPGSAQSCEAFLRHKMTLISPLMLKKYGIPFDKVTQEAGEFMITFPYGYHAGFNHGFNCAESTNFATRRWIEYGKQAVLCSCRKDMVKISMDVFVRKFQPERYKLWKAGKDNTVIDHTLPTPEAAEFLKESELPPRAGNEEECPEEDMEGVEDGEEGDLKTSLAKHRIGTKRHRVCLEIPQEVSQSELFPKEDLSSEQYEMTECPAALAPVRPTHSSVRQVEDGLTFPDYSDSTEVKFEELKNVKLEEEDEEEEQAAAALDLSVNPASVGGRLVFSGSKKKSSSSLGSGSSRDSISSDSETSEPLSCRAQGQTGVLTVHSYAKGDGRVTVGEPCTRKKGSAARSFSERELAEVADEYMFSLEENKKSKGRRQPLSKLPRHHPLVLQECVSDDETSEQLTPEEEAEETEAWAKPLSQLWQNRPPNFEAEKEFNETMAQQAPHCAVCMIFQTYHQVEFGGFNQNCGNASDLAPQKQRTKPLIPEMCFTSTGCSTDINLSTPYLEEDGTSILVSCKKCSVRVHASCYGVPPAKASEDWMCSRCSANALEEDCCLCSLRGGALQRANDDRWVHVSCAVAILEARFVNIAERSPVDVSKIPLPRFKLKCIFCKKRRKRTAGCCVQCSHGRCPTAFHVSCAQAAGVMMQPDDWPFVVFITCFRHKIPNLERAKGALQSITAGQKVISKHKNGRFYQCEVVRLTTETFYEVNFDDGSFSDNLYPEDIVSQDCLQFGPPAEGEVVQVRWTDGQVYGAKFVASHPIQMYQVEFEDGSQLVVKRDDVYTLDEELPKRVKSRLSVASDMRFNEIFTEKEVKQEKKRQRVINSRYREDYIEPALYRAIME
GLS inh: glutaminase GLS (human) inhibition. GLS enzymatic activity, qHTS titration. Potency, µM (highest dose often 45.5 µM), without a hit: at the top dose activity change, negative = inhibition, usual class: inhibitors. hit rate 0.21% among 410,000; further: on the % scale 0 is the no-effect control and ±100 the full control effect
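hKGA; 45 mM KH2PO4 pH 8.2 + 0.02% Tween-20; cpd via pin tool; 1 mM Gln soln; GluOx/HRP/Amplex Red; RT 30 min; fluor. t0 & final.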
The depositor's hits bear a star; ? = inconclusive; . = no result given; ! = repeats disagree; [ ] = dose if it differs, or a comment. An excerpt weighted towards active compounds, which were near 10% of everything screened. The call rests on the fitted dose curve; in most records, active means well fitted curve in the direction sought with a large enough effect; inconclusive means small, poorly fitted or top-dose-only effect, or another doubt; inactive means no such curve, though single readings can be large; an effect the other way counts as inactive or inconclusive. Potency means the concentration at half of the fitted maximal effect.

SMILES | L3MBTL1 inh | HP1b binding inh | G9a block | BAZ2B inh | JMJD2A Tudor | GLS inh
Cc1ccc(NC(=O)CN2C(=O)S/C(=C\c3ccc(C(=O)O)cc3)C2=O)cc1 | 1.9% | 28.3% | 2.2% | 56.2µM* | ? | ?
COc1ccc(-n2cc(-c3ccccc3)c3c(NCCCN4CCOCC4)ncnc32)cc1 | . | ? | 50.1µM* | ? | ? | -16.3%
Fc1ccc(C(NCCc2ccc(Cl)cc2)c2nnc(-c3ccccc3Cl)o2)cc1 (stereo not given) | . | 91.7% | 115.6%[59 µM] | 70.4% | 50.0% | 16.4%
N#Cc1ccc(S(=O)(=O)N2CCN(c3nc(-c4ccccc4)nc4ccccc34)CC2)cc1 | . | 49.5% | . | . | -18.4% | .
COc1cc(NC(=O)CCc2c(C)noc2C)c(C(=O)O)cc1OC | . | . | . | . | . | 11.3%
COc1ccc(N2C(=O)[C@@H]3[C@H](C2=O)[C@H](C(=O)c2ccc(OC(C)=O)cc2)N2N=CC=C[C@@H]32)cc1 | -4.9% | . | 3.55µM* | ? | . | .
Cc1ccc(Cl)cc1-n1nnc(-c2nc(-c3ccc4c(c3)OCO4)no2)c1C | . | 36.3% | -15.8%[59 µM] | 1.7% | -11.7% | 8.6%
O=C(/C=C/c1ccc(-c2ccc(F)cc2)o1)N1CCCC1 | . | 10.3% | 44.7µM* | -14.4% | -28.4% | 0.5%
CCc1cccc(CC)c1NC(=S)/C(=C(\[O-])c1ccc(Cl)s1)[n+]1ccccc1 | -10.5% | -16.3% | 44.7µM* | ? | ? | 0.5%
C#CCOCCOCCOCCNc1nc(N2CCN(C(=O)C([C@@H](C)O)n3cc([C@@H](N)CCCCN)nn3)CC2)nc(N2CCN(C(=O)C([C@@H](C)O)n3cc([C@@H](N)CCCCN)nn3)CC2)n1 (stereo not given in full) | 3.2% | 27.4% | . | . | 50.1µM* | 3.7%
CC1CC(C)CN(CCOc2ccc(Cl)cc2Cl)C1 (stereo not given) | . | ? | ? | 56.2µM* | 2.82µM* | 9.6%
Cc1ccc(S(=O)(=O)NCCC(=O)Oc2ccc3ccc(=O)oc3c2)cc1 | 2.4% | 8.5% | 10.8%[59 µM] | -3.4% | -16.0% | 11.7%
COc1ccc(NC(=O)CN2CCN(S(=O)(=O)c3ccc(Cl)cc3)CC2)cc1Cl | 6.7% | 18.1% | 10.9%[59 µM] | 2.3% | -11.1% | -0.9%
CCOc1[nH]n(-c2ccccc2)c(=O)c1C=Nc1ccccc1 | -27.8% | -0.9% | 20µM* | ? | -23.6% | -7.9%
N#Cc1nc(-c2ccc(OCc3ccccc3)cc2)oc1NCCCn1ccnc1 | ? | 44.7µM* | ? | 17.8µM* | 28.2µM* | 8.6%
COc1ccc(OCCCN2CCCCCC2)cc1 | . | 14.6% | 14.9%[2.33 µM] | -36.4% | ? | -2.0%
Cc1[nH]c2ccccc2c1/C=N/NS(=O)(=O)c1ccccc1 | -7.8% | -16.1% | 50.1µM* | -38.1% | ? | ?
CCc1nn(C(C)C(=O)NCCc2ccccc2)c(=O)c2cc3occc3n12 (stereo not given) | . | 17.8% | . | -2.4% | -9.0% | 1.8%
O=C(Nc1nnc(SCc2ccccc2)s1)c1cccc([N+](=O)[O-])c1 | -7.0% | -3.2% | 79.4µM* | -7.2% | -24.3% | 10.1%
O=C(O)/C=C/C(=O)Nc1ccccc1-c1ccccc1NC(=O)/C=C/C(=O)O | -13.0% | 33.4% | 10µM* | -1.4% | 79.4µM* | 77.7%
COc1ccc(-c2cc(=O)oc3c(C)c(OCc4nn[nH]n4)ccc23)cc1 | 7.5% | 27.7% | ? | -1.1% | 5.6% | 34.9%
NC(=O)N/N=C/c1ccc(-c2cccc(C(F)(F)F)c2)o1 | 4.3% | 20.9% | -30.7% | -33.8% | -22.6% | 3.1%
C[C@]12CCC(=O)C=C1CC[C@@H]1C2[C@@H](O)C[C@@]2(C)[C@H]1CC[C@]2(O)C(=O)CO (stereo not given in full) | . | . | 18.2%[12.7 µM] | . | . | .
Cn1c(=O)c2c(nc(N/N=C/c3ccncc3)n2Cc2ccccc2)n(C)c1=O | 4.3% | 26.0% | -2.0% | 0.4% | -22.2% | 12.6µM*
CCN(CCCNC(=O)CN1N=C(c2ccc(C)cc2)CCC1=O)c1ccccc1 | . | ? | 10µM* | 14.1µM* | 56.2µM* | 1.2%
SMILES | L3MBTL1 inh | HP1b binding inh | G9a block | BAZ2B inh | JMJD2A Tudor | GLS inh
O=C(Nc1ccccc1Br)C1CC(=O)N(c2ccc3c(c2)OCCO3)C1 (stereo not given) | 10.3% | 10.2% | 79.4µM* | 6.4% | -16.4% | 13.4%
Cc1cccc(C)c1OCC(=O)NCC1(N2CCOCC2)CCCCC1 | . | 29.6% | -1.2%[59 µM] | -7.0% | -15.6% | -0.3%
Cc1cc(C)cc(Oc2c(C(F)(F)F)oc3cc(OCC(=O)NC4CCCCC4)ccc3c2=O)c1 | . | 44.2% | -3.9%[59 µM] | 2.2% | -13.8% | -4.4%
c1ccc(CN2CCN(c3nc(NCc4ccco4)c4ccccc4n3)CC2)cc1 | . | -15.8% | ? | 50.1µM* | ? | 5.5%
O=C(NC1CCCCCC1)c1cc(-c2ccccn2)nc2ccccc12 | -5.6% | 18.6% | -12.0% | -12.7% | -11.9% | 8.3%
CC(C)(C)c1cc[n+](-c2[nH]c(=O)sc2/C=N/NC([S-])=Nc2ccccc2)cc1 | -15.6% | -15.1% | 14.1µM* | -31.2% | -30.1% | 1.6%
O=C(Nc1ccccc1)c1cccc(S(=O)(=O)N2CCCCC2)c1 | 3.1% | 34.6% | ? | 5.0% | -2.1% | .
Cc1ccnc(Nc2nc(-c3c(C)nc4sccn34)cs2)c1 | . | -33.6% | ? | 44.7µM* | ? | .
CCN1CCN(c2nc3c(c(=O)n(C)c(=O)n3C)n2Cc2cccc3ccccc23)CC1 | -11.9% | 17.6% | 39.8µM* | -5.2% | -4.9% | 2.8%
Cc1ccc(NC2c3ncccc3C(=O)N2Cc2ccco2)c(C)c1 (stereo not given) | -7.3% | 15.6% | 44.7µM* | -33.4% | ? | -3.3%
CCCCOc1ccc(CNC(=O)c2cnc3sc(N4CCCC4)nn3c2=O)cc1 | . | -0.5% | 13.4%[59 µM] | -8.9% | -8.3% | -11.8%
Cc1nc(-c2ccc(S(=O)(=O)Nc3ccc(OC(F)(F)F)cc3)cc2)co1 | . | 30.1%[57 µM] | -1.6%[59 µM] | 0.9% | 1.3% | -8.1%
COc1ccc(OC)c(S(=O)(=O)N2CCN(c3ccc(F)cc3)CC2)c1 | -5.6% | 30.3% | 1.2%[59 µM] | -28.8% | -25.9% | 5.0%
CCOC(=O)c1c(NC(=O)Cn2cnc([N+](=O)[O-])n2)sc(C)c1C | . | -9.0% | 28.2µM* | -2.0% | -0.7% | 6.5%
N#CCSc1nc2c(cc1C#N)CCCC2 | 9.3% | 42.3% | 25.1µM* | 7.8% | 9.0% | 6.4%
Cc1ccc(Cl)cc1Nc1nc2ccccc2c2nncn12 | . | 51.3% | 16.2%[59 µM] | 2.2% | 6.8% | -7.6%
COc1ccc2nc(NC(=O)C34CC5CC(CC(NC(C)=O)(C5)C3)C4)sc2c1 | . | 9.8% | . | -13.4% | -22.1% | 13.2%
O=C(CSc1nccc(=O)[nH]1)N1CCN(c2ccccc2)CC1 | 8.6% | -3.0% | . | 79.4µM* | ? | -0.2%
O=C(NC(=S)Nc1ccc(N2CCOCC2)cc1)c1cccc(Cl)c1 | -27.1% | ? | 28.2µM* | 17.8µM* | ? | 2.6%

From PubChem
